High-throughput results (PubChem)
GRIN3A LBD mod: NR3A (human) ligand-binding domain modulation. NR3A LBD differential scanning fluorimetry, Tm shift; 0% = protein alone, 100% = glycine-bound protein. 2.5% of 340,000 active. AID 1259313. Tm shift relative to glycine control, % at 25 µM;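 active means melting temperature shift of at least 10% of the positive control shift, at one fixed dose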
NALP1 yeast inh: blocks the NALP1 inflammasome reconstituted in yeast; S. cerevisiae NALP1/ASC/caspase-1 growth, X-gal OD620, 72 h; inhibition, % at 10 µM; 0.61% of 280,000 active; in the data active means inhibition mostly above about 24%, no sharp cut-off; inactive means mostly below about 32%
Yeast superoxide: yeast age-related superoxide inhibition as caloric restriction mimetic; 0.18% of 330,000 active; S. cerevisiae aged cells, superoxide DHE fluorescence; active compounds read low; AID 2690; superoxide response (% of plate mean), % at 10 µM;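 active means superoxide response under a set limit, about three screen SD below normal, cut at about 65% in these data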;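 further: yeast aged for seven days with compound at 30 °C before DHE staining; 100% = average MFI of all compound-treated wells on the plate with controls excluded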
dFosB act: mouse delta FosB homodimer activation; P13346; purified delta FosB, TAMRA-CDK5 oligo fluorescence polarization; percent of positive-control signal above neutral wells; activation, % at 25 µM; 0.99% of 340,000 active;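 active means mean activation above about 17%, with every replicate also reaching it, limit read from the data, passing the limit was not always enough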
Target sequence (P13346 whole entry, looked up): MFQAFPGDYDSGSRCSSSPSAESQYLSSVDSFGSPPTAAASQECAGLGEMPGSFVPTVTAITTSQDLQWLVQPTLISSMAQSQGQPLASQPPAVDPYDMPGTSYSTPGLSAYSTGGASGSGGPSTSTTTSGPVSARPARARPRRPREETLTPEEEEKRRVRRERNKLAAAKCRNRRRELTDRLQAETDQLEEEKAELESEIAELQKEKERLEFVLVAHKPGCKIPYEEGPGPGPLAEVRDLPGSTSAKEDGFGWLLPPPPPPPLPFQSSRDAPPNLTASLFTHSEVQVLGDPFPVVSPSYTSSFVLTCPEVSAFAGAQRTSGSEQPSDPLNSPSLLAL
UBC13 polyUb: human UBC13 polyubiquitination inhibition; 0.47% of 330,000 active; inhibition, % at 20 µM; UBC13 polyubiquitin chain formation, TR-FRET; in the data active means inhibition above about 45%, passing the limit was not always enough
Target sequence (P61088 whole entry, looked up): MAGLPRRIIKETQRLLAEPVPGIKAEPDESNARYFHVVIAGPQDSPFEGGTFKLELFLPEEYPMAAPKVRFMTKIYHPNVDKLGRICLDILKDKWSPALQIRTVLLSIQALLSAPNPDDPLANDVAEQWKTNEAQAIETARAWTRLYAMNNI
* hit, by the source's call; ? = inconclusive; · = not tested or not shown. Rows were chosen to be rich in hits. Some 4.3% of all compounds tested hit in one or more screens of this group.

SMILES | GRIN3A LBD mod | NALP1 yeast inh | Yeast superoxide | dFosB act | UBC13 polyUb
COc1ccc(C(=O)Nc2ccc(OCC(F)(F)C(F)F)c(C(F)(F)F)c2)cc1OC | 17.8* | 11.4 | 95.8 | -10.2 | 3.0
CCN(Cc1nc2cc(Cl)ccc2c(=O)[nH]1)C(=O)c1nn(C)c(=O)c2ccccc12 | 1.1 | · | 90.7 | -16.4 | -4.0
Nc1ccc(C(=O)OCc2nc3c(ccc4ccccc43)[nH]2)cc1 | 26.8* | 4.6 | 91.1 | -5.4 | 9.4
CCCCCCCCCn1c2c(c(=N)c3c1CCC3)CCCC2 | -20.7 | 28.9 | · | -12.5 | 41.3
CNc1c(NS(=O)(=O)c2ccc(F)cc2)c(=O)oc2ccccc12 | -0.9 | 8.1 | 101.7 | 8.5 | 4.4
COc1ccccc1Nc1nc(NCc2ccco2)c2ccccc2n1 | 0.5 | -5.1 | 99.2 | · | 36.9
CC(=O)c1ccc(NC(=O)CCNC(=O)c2ccc(Cl)cc2)cc1 | -3.3 | 6.1 | 106.2 | -7.7 | 4.7
Oc1ccccc1C=NN=Cc1ccccc1Cl | 12.6* | · | · | -7.5 | ·
CCCc1[nH]n(-c2ccc([N+](=O)[O-])cc2)c(=O)c1C(C)=NCc1ccncc1 | -1.3 | · | 109.3 | -13.4 | -13.4
Oc1ccccc1/C=N/Nc1cccc2cccnc12 | 10.2* | -3.9 | 85.3 | -10.5 | -3.9
COC(=O)N/N=C/c1ccc(OC(=O)/C=C/c2ccco2)cc1 | 10.9* | 9.6 | 95.3 | · | -11.7
COc1ccc(N(CC(=O)N/N=C/c2cccnc2)S(=O)(=O)c2ccc(C)cc2)cc1OC | -1.3 | 3.2 | 78.9 | -12.5 | -1.5
C=CCN(c1ccccc1)S(=O)(=O)c1cccc(C(=O)N2CC(C)CC(C)C2)c1 (stereo not given) | -1.3 | 15.7 | 96.6 | -24.3 | 10.8
C/C(=N\NC(=O)c1nnn(-c2nonc2N)c1-c1ccccc1)c1ccccc1O | -3.0 | 8.9 | 101.0 | 33.3* | 3.8
Cc1cc2c(=O)n(C)c(SCC(=O)NC3CCCC3)nc2s1 | 3.2 | · | 104.1 | 0.7 | -5.2
CC(C)(C)C(=O)Nc1ccc(C(=O)N/N=C/c2ccccc2OC(=O)c2ccc(Cl)cc2)cc1 | 21.4* | 7.9 | 105.5 | -9.5 | -12.9
Nc1ccc(C23CC4CC(CC(CO)(C4)C2)C3)cc1 | 1.4 | 17.2 | 112.0 | -0.9 | 3.8
CC(=O)c1ccc(NC(=O)C2CCN(S(=O)(=O)c3ccc4c(c3)N(C(C)=O)CCO4)CC2)cc1 | 19.2* | -1.5 | 95.9 | -7.3 | 0.0
CCCn1c2ccccc2c2cnn(CC(=O)NC3CCCC(C)C3C)c(=O)c21 (stereo not given) | 1.7 | 25.4 | 116.0 | 2.1 | 3.6
Cc1ccc(NC(=O)CC(=O)Nc2ccc(C)cc2C)c(C)c1 | -5.1 | -1.5 | 106.3 | -5.8 | 4.8
O=C(COC(=O)COc1ccc(Cl)cc1)Nc1ccc(F)c([N+](=O)[O-])c1 | 12.0* | 29.8 | 104.3 | -10.4 | 11.2
COCCCN=Cc1c(C)[nH]n(-c2ccc(Br)c(C)c2)c1=O | 66.1* | 25.3 | 123.8 | 4.1 | -0.2
CC(=O)c1cccc(OCC(=O)Nc2cc(S(=O)(=O)N3CCOCC3)ccc2N2CCCC2)c1 | 0.5 | · | 85.7 | 2.6 | -6.0
CN(CC(=O)Nc1ccc(Cl)cc1)CC(=O)Nc1cccc(Br)c1 | -4.6 | 7.4 | 103.8 | -5.7 | 13.2
CS(=O)(=O)c1ccc2nc(NC(=O)Nc3cccc(Cl)c3)sc2c1 | 22.0* | 21.7 | 99.2 | 1.0 | 8.5
SMILES | GRIN3A LBD mod | NALP1 yeast inh | Yeast superoxide | dFosB act | UBC13 polyUb
Cc1ccc(-c2c(C)cc3oc(=O)cc(-c4ccccc4)c3c2C)cc1 | -0.7 | · | 98.0 | 5.9 | ·
Cc1ccn2cc(-c3cccc(NC(=O)c4cccs4)c3)nc2c1 | 1.2 | -7.6 | 108.7 | -1.1 | 0.6
N#CCOC(=O)[C@H](Cc1c[nH]c2ccccc12)NS(=O)(=O)c1ccc(Cl)cc1 | 28.7* | 1.5 | 112.0 | -22.6 | -1.2
CN1/C(=C\C=N\NC(=O)c2ccccc2Br)C(C)(C)c2ccccc21 | 0.1 | 24.9 | 104.7 | 8.3 | -24.7
CCn1c(=O)n(CC(=O)NC2CCCC(C)C2C)c(=O)c2ccccc21 (stereo not given) | 11.0* | -6.0 | 101.0 | -1.7 | -1.7
COc1ccc(-c2nn(C)c3sc(C(=O)NCCN(C)C)cc23)cc1OC | -2.0 | 19.4 | 128.2 | 50.6* | 21.6
COc1ccc(S(=O)(=O)N2CCOCC2)cc1NC(=O)CSc1nnc2c(n1)[nH]c1ccccc12 | -3.6 | · | 109.8 | 14.2 | -12.9
CCOC(=O)c1cccc(NC(=O)c2ccc(NC(=O)c3ccco3)cc2)c1 | 31.1* | -4.0 | 113.8 | 16.3* | 8.0
N#CCCN(Cc1cccnc1)S(=O)(=O)c1ccc2ccccc2c1 | 2.8 | · | 90.6 | 1.6 | 5.9
COc1cc(C(F)(F)F)c(C(=O)NCc2cccc(Cl)c2)cn1 | -0.6 | 5.8 | 104.0 | -4.5 | 0.1
Cc1ccc(C)c(N(C(=O)c2snc(C(N)=O)c2N)C(C(=O)NCC2CCCO2)c2cccs2)c1 (stereo not given) | -0.6 | 0.5 | 93.3 | -10.2 | 18.5
CCCCOc1cccc(C(=O)Nc2ccc(NC(=O)c3ccco3)cc2)c1 | 11.7* | 11.5 | 101.0 | -6.7 | -2.9
COc1ccc(NS(=O)(=O)c2ccc(S(=O)(=O)N3CCOCC3)cc2)cc1 | 1.9 | 24.2 | 83.9 | -6.5 | 5.0
CCCCCCn1c(O)c(/C=C2\C=NN=C2c2ccccc2)sc1=S | 35.2* | 27.8 | 92.3 | -4.8 | -9.9
CC(=O)Nc1ccc(/C=N/Nc2nc3ccccc3s2)cc1 | 15.5* | 18.4 | · | 2.8 | ·
Cc1cc(C)c(NC(=O)C2CCCCN2C)c(C)c1 (stereo not given) | -0.2 | 40.2* | 87.8 | -0.1 | 2.8
N#Cc1ccc(S(=O)(=O)N2CCc3[nH]c4ccc(F)cc4c3C2)cc1 | 11.1* | 17.2 | 98.0 | 3.7 | 10.3
CNc1c(NS(=O)(=O)c2ccc(F)c(Cl)c2)c(=O)oc2ccccc12 | -2.5 | 8.0 | 90.6 | -4.5 | 3.4
Cc1ccccc1C[n+]1cccc2ccccc21 | 12.9* | · | 101.3 | -3.3 | 5.4
COc1ccc(CN2CCN(C(=O)c3ccccc3C(=O)c3ccccc3)CC2)cc1OC | -1.3 | · | · | -13.0 | ·
COc1ccc(Oc2ccc(N/C=C3/CCCC3=O)cc2)cc1 | 16.8* | 2.8 | 106.0 | -10.0 | 2.0
COc1ccc(C(=O)CC(=O)Nc2ccc([N+](=O)[O-])cc2)cc1 | 24.4* | -8.1 | 98.4 | -4.0 | -5.1
Cc1cc(Nc2ccccc2)nc2cc(O)ccc12 | -12.2 | 52.3* | 94.6 | 5.8 | 27.7
COc1cc(/C=C/c2nc(-c3ccccc3O)n[nH]2)cc(OC)c1OC | 9.7 | 16.4 | 98.6 | ? | 18.0
O=C(NCCCc1ccncc1)C1CCC(=O)N(CCc2cccc(F)c2)C1 (stereo not given) | -0.6 | 19.8 | 80.4 | -0.9 | -0.1
Oc1ccccc1C=NN=CC=Cc1ccccc1 | 1.3 | · | · | -9.2 | ·
Cc1ccc2cc3cc(C(=O)NCCCN4CCc5ccccc5C4)oc3nc2c1 | 2.4 | 46.3* | 109.8 | -29.9 | 5.3
CCOC(=O)C1C(c2ccc(O)c(OC)c2)NC(=O)NC1(O)C(F)(F)F (stereo not given) | 0.7 | 34.0* | 105.4 | -3.0 | 1.2
COc1c(O)ccc(/C=C(\C#N)c2nc3ccccc3[nH]2)c1[N+](=O)[O-] | 22.8* | 23.9 | 107.3 | -9.4 | -50.7
